In the library only some 14% were active in any assay of this set; here they are far more common.
NS1 inh – blocks influenza NS1 protein function; Potency, µM (doses to about 46.1 µM), for the others: at the top dose activity, positive = more growth; 270,000 tested, 0.4% active; AID 2326; calls by dose curve; also: potency is read from the fitted curve at half-maximal effect; actives are rising curves; nearly all actives have a fitted effect of over 50% in size
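Recovery from NS1-induced slow growth read by OD600 in budding yeast switched to galactose assay medium (pH 6.0, -URA) at 1:100 dilution. Compound 23 nl per well; the matching strain lacking NS1 serves as control.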
Shiga inhibitor – blocks Shiga toxin action in Vero cells | Vero cells, Shiga toxin protein synthesis inhibition reporter | inhibition, % at 38.7 µM | 290,000 tested, 9.2% active | AID 2315; in the data active = inhibition mostly above about 28%, no sharp cut-off; inactive = mostly below about 43%; also: 0% is about no effect
LmPK inh – blocks Leishmania mexicana pyruvate kinase activity | Q27686 | purified LmPK, Kinase-Glo ATP luminescence, 1 h | Potency, µM (series often up to 57.5 µM), for the others: at the top dose activity change, negative = inhibition, actives largely listed as inhibitors | 290,000 tested, 0.37% active | AID 1721; also: potency is read from the fitted curve at half-maximal effect; % is scaled to controls: 0 for no effect and ±100 for the full control effect
Target sequence (Q27686 whole entry, looked up): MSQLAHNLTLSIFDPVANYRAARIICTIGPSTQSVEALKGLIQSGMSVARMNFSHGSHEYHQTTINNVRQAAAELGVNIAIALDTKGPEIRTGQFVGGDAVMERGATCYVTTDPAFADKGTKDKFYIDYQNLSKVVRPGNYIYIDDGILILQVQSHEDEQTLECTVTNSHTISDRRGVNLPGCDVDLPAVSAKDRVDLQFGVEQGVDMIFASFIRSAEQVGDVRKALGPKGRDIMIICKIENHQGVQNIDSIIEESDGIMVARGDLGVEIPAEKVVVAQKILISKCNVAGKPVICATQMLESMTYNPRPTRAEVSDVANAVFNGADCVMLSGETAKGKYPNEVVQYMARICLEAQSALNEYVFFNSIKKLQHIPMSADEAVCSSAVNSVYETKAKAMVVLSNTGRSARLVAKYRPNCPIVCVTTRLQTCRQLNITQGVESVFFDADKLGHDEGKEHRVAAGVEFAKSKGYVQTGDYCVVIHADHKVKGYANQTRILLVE
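Purified LmPK (0.1 nM) converted ADP (0.1 mM) to ATP with PEP (0.5 mM) in imidazole buffer pH 7.2 with KCl and MgCl2, 1 h at room temperature. ATP was read by Kinase-Glo luminescence; data normalized to uninhibited and no-enzyme controls.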
CHX counter – counter-screen for Shiga toxin inhibitors: cycloheximide protein synthesis inhibition. AID 2314. 300,000 tested, 12% active. max response, %. cell reporter, cycloheximide protein synthesis inhibition counterscreen; in the data active = max response mostly above about 13%, no sharp cut-off; inactive = mostly below about 14%; also: read at 38.3 µM for the half of the compounds with a filed dose; 0% is about no effect
Giardia FBPA inh – blocks Giardia fructose-bisphosphate aldolase activity; 290,000 tested, 0.71% active; Potency, µM (highest dose often 59.6 µM), for the others: top-dose activity, negative = inhibition, usual class: inhibitors; AID 2451; purified Giardia FBPA; also: potency is read from the fitted curve at half-maximal effect; % is scaled to controls: 0 for no effect and ±100 for the full control effect; nearly all actives have a fitted effect of over 55% in size
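40 nM FBPA preincubated 10 min at RT with compound (up to 57.5 uM final), then substrate plus GAPDH/TPI/NAD/arsenate coupling and diaphorase/resazurin added. Fluorescence read after 20 min at RT, 525/598 nm.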
* marks the source's active call; other numbers are inactive results; ? = inconclusive; . = no result shown. Unless noted, calls follow the shape of the dose curve; as a rule, active = well fitted curve in the direction sought with a large enough effect; inconclusive = small, poorly fitted or top-dose-only effect, or another doubt; inactive = no such curve, though single readings can be large; an effect the other way counts as inactive or inconclusive.

SMILES	NS1 inh	Shiga inhibitor	LmPK inh	CHX counter	Giardia FBPA inh
CCN(CC(=O)NCc1ccc(F)cc1)C(=O)c1ccc(Cl)cc1	1.5%	-8.2	-2.9%	0.9	10.6%
CC(=O)c1c(C)[nH]c(C(=O)Nc2ccc(Cl)cc2F)c1C	0.5%	115.7*	0.8%	31.6*	-5.8%
COc1ccccc1OCc1ccc(C(=O)NN)o1	4.4%	42.0*	-2.4%	19.1*	0.8%
C=CCSc1nc2c(cnn2-c2ccccc2)c(=O)n1N	-39.7%	62.8*	-6.2%	53.3*	-4.9%
CCCc1cc(C(=O)N2CCCC(Cc3ccccc3C)(C(=O)OCC)C2)no1 (stereo unspecified)	-46.9%	-6.6	-2.5%	3.1	-4.7%
COC(=O)N/N=C/c1cccc(OCCSc2ccc(Cl)cc2)c1	-10.8%	60.3*	-2.4%	34.4*	-11.5%
CC(C)c1ccc(NC(=O)C(c2ccccc2)N2CCN(C(=O)c3ccco3)CC2)cc1 (stereo unspecified)	-73.6%	125.1*	0.9%	55.2*	.
Cn1cc(-c2nc3cnc(Oc4ccccc4)nc3n(C3CC3)c2=O)c2ccccc21	.	.	.	.	5.6%
COc1cc(C2C=C(Nc3ccccc3)C(=O)N2c2ccccc2)ccc1O (stereo unspecified)	?	57.1*	7.2%	37.4*	-18.9%
O=C(Nc1ccc(CN2CCCCC2)cc1)Nc1ccccc1Cl	-5.7%	52.7*	2.0%	32.5*	2.4%
COc1ccc(OCCSc2nnnn2C2CCCCC2)cc1	-49.4%	26.5	0.7%	10.0	-2.4%
COc1nc(Nc2ccc(C(C)C)cc2)nc(OC)n1	-11.5%	47.7*	-0.4%	41.0*	-3.7%
COc1ccc(N2C(=O)c3ccccc3NC2c2ccccc2O)cc1 (stereo unspecified)	-0.9%	56.5*	3.1%	42.6*	9.3%
CN(C)c1ccc(C2/C(=C(/O)c3ccc(Br)cc3)C(=O)C(=O)N2C)cc1 (stereo unspecified)	11.4%	-2.8	4.9%	-2.0	-8.2%
c1ccc2oc(Cc3ccc(Cc4nc5ccccc5o4)cc3)nc2c1	2.4%	14.3	0.7%	-3.3	0.2%
COc1cc(/C=N/Nc2nc(-c3ccc(S(=O)(=O)N(C)C)cc3)cs2)ccc1O	?	50.2*	0.9%	13.4*	-11.9%
CC(C)(C)OC(=O)CNC(=O)c1[nH]cnc1C(=O)Nc1ccc(Cl)cc1	-37.1%	-3.8	5.5%	-3.9	-22.5%
COc1cccc(C(=O)c2cc3cc(Cl)ccc3[nH]2)c1	-3.8%	41.9*	1.6%	38.4*	5.8%
Cc1ccccc1N1CCN(C2CCCN(C(=O)CCC(F)(F)F)C2)CC1 (stereo unspecified)	9.1%	.	-2.1%	-1.1	3.9%
O=C(Nc1ccc(Cl)cc1)c1ccc2ncsc2c1	-2.9%	122.5*	1.2%	46.2*	10.8%
COc1cc(/C=N/N2CCOCC2)ccc1OCc1ccc(Cl)cc1	.	81.6*	7.0%	36.9*	-4.5%
CCN1CCN(C(=O)C2(NC(=O)Nc3ccccc3Cl)CCCCC2)CC1	1.0%	5.6	-0.3%	-2.4	2.9%
COc1cccc(NC(=O)C2CCN(c3ncccn3)CC2)c1	-47.9%	25.3*	-3.4%	11.1*	-2.6%
COc1cc(-c2cc(N3C(=O)Nc4ccccc4N3O)n[nH]2)cc(OC)c1OC	?	-8.0	0.3%	-1.6	-1.4%
Fc1cccc2sc(Nc3nnc(-c4ccccc4)o3)nc12	-44.8%	46.2*	1.2%	27.3*	-3.8%
SMILES	NS1 inh	Shiga inhibitor	LmPK inh	CHX counter	Giardia FBPA inh
COc1ccccc1CN1CC(C(=O)NCCN2CCOC2=O)CCC1=O (stereo unspecified)	-8.4%	2.1	-9.7%	4.0	.
COc1cccc(C(=O)N/N=C/c2ccc(OC3CSC3)cc2)c1	3.7%	31.3	5.5%	16.4	3.8%
CC(=O)c1ccccc1N(C(=O)c1ccco1)C(C(=O)NC1CCCC1)c1ccc(N2CCOCC2)cc1 (stereo unspecified)	-5.1%	-3.7	10.1%	-1.8	1.0%
CC(C)c1ccc(C(C)NCCS(=O)(=O)c2ccc(Cl)cc2)cc1 (stereo unspecified)	-14.0%	6.1	-0.9%	-0.5	.
COc1ccc(CCNC(=O)Cc2ccc(Cl)cc2)cc1OC	8.9%	.	3.4%	1.7	2.8%
COC(=O)C1=C(Nc2ccccc2NC(=O)c2ccccc2C(=O)O)CSC1	-7.0%	103.2*	-9.2%	56.3*	-26.9%
NCCCCN	-7.6%	.	.	.	-1.3%
Cc1nc2cnc(Oc3ccccc3)nc2n(C)c1=O	.	.	.	.	3.6%
Cc1nn(-c2ccccc2)c(Cl)c1/C=N/NC(=O)OC(C)(C)C	-3.6%	71.1*	3.3%	37.7*	8.9%
CCCCCN(CCCCC)C(=O)[C@H](CCC(=O)O)NC(=O)[C@H](Cc1ccc(OP(=O)(O)O)cc1)NC(C)=O	.	14.7	.	14.1	2.8%
S=C(NCc1ccccc1)NCc1ccco1	8.7%	-7.0	0.8%	13.8	1.4%
COc1cc(/C=N/N2C(=O)c3ccccc3C2=O)ccc1O	1.6%	0.0	-10.4%	19.7*	1.7%
O=C(/C=C/c1ccc(F)cc1)NC(=S)Nc1ccccc1O	-1.6%	31.0	1.2%	10.2	-7.4%
CC(NC(=O)c1ccc([N+](=O)[O-])o1)C12CC3CC(CC(C3)C1)C2 (stereo unspecified)	-75.9%	45.4*	-0.3%	34.7*	8.8%
COCC(C)N=C1NN=C(c2cc(C)n(Cc3ccccc3Cl)c2C)CS1 (stereo unspecified)	.	107.6*	-2.8%	55.0*	1.3%
O=C(N/N=C/c1c(O)n(Cc2ccco2)c(=O)[nH]c1=O)c1ccccc1	-2.0%	79.9	15.6%	33.7*	-1.1%
COc1ccc(NC(=O)c2ccc([N+](=O)[O-])o2)cc1	-62.1%	21.4	-25.1%	9.4	-12.8%

Assay outcomes (PubChem BioAssay)
